We go through 62 compounds from PubChem BioAssay AID738 (SRMLSC, 2007).

SMILES strings stand for the structures. About 4,900 (5%) of roughly 98,000 compounds were called active. For the sample, actives were picked, then their nearest neighbours and some compounds at random. A number with no mark means an inactive call. No stated cut-off is given here; in the data, active means inhibition above about 30%; inactive means the rest.

For orientation: inhibition means the change of the read-out against control, counted positive when it falls.

This assay is described as follows: yeast control strain growth suppression – counter-screen for post-Golgi transport modulator project, primary screen (AID 738). The following applies: efflux-deficient yeast background strain, growth absorbance A615, 16 h; at 10 µM; active compounds read high. In general terms: A counterscreen serves to expose hits that act by an unwanted route or on another target.
With `C=CCNc1nc(N)c(C(=C(C#N)C#N)c2ccccc2)s1`, the inhibition is 5.44%.
In the case of `COC(=O)c1ccc(Sc2ccc(F)cc2)c(N)c1` it was 7.42%; in that of `Cc1ccccc1OC/C(O)=C(\C#N)c1nc2ccccc2[nH]1`, 48.1% (active).
Take `CCOc1ccc(N(CC(=O)NC2CCCCCC2)S(=O)(=O)c2c(C)[nH]c(=O)[nH]c2=O)cc1`: the inhibition is 5.91%.
The value for `CCOC(=O)N1CCN(C(c2cccnc2)c2ccc3cccnc3c2O)CC1` (configuration not stated) was 1.65%; that for `CC1CC(C)CN(C/C=C/c2ccccc2[N+](=O)[O-])C1` (configuration not stated) was 7.64%.
Regarding `CCNC(=S)NNC(=O)Cc1ccccc1`, the inhibition is 8.07%.
On to `CC(=O)N1CCN(c2cccc(C)c2C)CC1`, for which the inhibition is 3.94%.
In the case of `O=C(NCCCN1CCCCCC1)C1CC(=O)N(C2CCCC2)C1` (configuration not stated) it was 39.6% (active).
Take `O=C(Nc1cccc2ncccc12)c1ccc(-c2ccc(Cl)cc2Cl)o1`: the inhibition is 37.2% (active).
The value for `O=C1CC(NNc2ccccc2)C(=O)N1c1cccc(Cl)c1` (configuration not stated) was -2.74%.
In the case of `c1ccc(CSc2ncnc3c2sc2nc(N4CCOCC4)c4c(c23)CCCC4)cc1` it was 10.3%; in that of `Cc1ccc(-n2c(C)cc(/C=C(\C#N)C(=O)NCC3CCCO3)c2C)cc1` (configuration not stated), 10.8%.
The value for `COc1ccc(C(=O)Oc2cc(/C=N/NS(=O)(=O)c3ccc(C)cc3)ccc2OC)cc1` was 4.53%; that for `O=C(CCOc1ccccc1)NCc1ccccc1` was 39.4% (active); that for `CCCOc1ccccc1C1CC(=O)Nc2cc3c(cc21)OCO3` (configuration not stated) was 34.1% (active).
For the compound `Cc1cc(C)n(-c2nc(SCC(=O)N3CCCC3)c3c4c(sc3n2)CCCC4)n1`, the inhibition was 24.5%.
The value for `Cc1cc(C(=O)OCC(=O)Nc2ccc(F)c(F)c2)c(C)o1` was 8.41%; that for `c1cnc(Nc2nc(-c3ccc4ccccc4c3)cs2)nc1` was 2.57%; that for `Cc1c(-c2ccccc2)nc(N)c(C#N)c1-c1cccs1` was 15%.
The value for `CCC(c1nnnn1C1CCCC1)N1CCN(C(=O)c2ccco2)CC1` (configuration not stated) was 12.4%; that for `CCOC(=O)N1CCN(CC(=O)Nc2cc(C)nn2-c2nc3ccccc3s2)CC1` was 42% (active); that for `Cc1ccc(-c2noc(CC(c3ccccc3)c3ccccc3)n2)cc1` was 3.45%.
Consider `COc1ccc(SCc2noc(C(=O)NCC3CCCO3)c2C(=O)O)cc1` (configuration not stated), for which the inhibition was 0.46%.
In the case of `O=S(=O)(N/N=C\c1cccn1-c1ccccc1)c1ccc2ccccc2c1` it was 16.6%.
On to `O=[N+]([O-])c1ccccc1NCc1ccc(Cl)cc1`, for which the inhibition is 9.17%.
In the case of `Cc1c(C(=O)OC(C)C)sc(NC(=O)c2cccnc2)c1C#N` it was 11.5%; in that of `COC(=O)c1cc(NC(=O)C2C3C=CC(C3)C2C(=O)O)cc(C(=O)OC)c1` (configuration not stated), 6.4%.
The value for `Cc1cccc2cc(CN(Cc3cccs3)C(c3nnnn3C3CCCC3)C(C)C)c(=O)[nH]c12` (configuration not stated) was 23%; that for `CCC(C)Sc1nnc(-c2c[nH]c3ccccc23)n1CCOC` (configuration not stated) was 0.59%.
The value for `C=C(C)Cn1c(N2CCCC2)nc2c1c(=O)[nH]c(=O)n2C` was 6.94%; that for `Cc1ccc(S(=O)(=O)N2CCC(C(=O)NCC3CCCO3)CC2)cc1` (configuration not stated) was 11.9%; that for `CN(C)S(=O)(=O)c1ccc(N2CCCC2)c(C(=O)NCc2ccccc2)c1` was 4.17%.
As to `COc1ccc(C2CC(=O)Nc3sc(=N)c4c(N)c(C#N)c(N)nc4c32)cc1OC` (configuration not stated), the inhibition is 24.2%.
The value for `CN(C(=O)CC(NC(=O)c1ccccc1)(c1ccccc1)c1ccccc1)c1ccccc1` was 25.4%; that for `COc1ccc(COC(=O)c2n[nH]c3ccccc23)cc1F` was 37.5% (active).
The value for `CN1CCN(c2nc3c(c(=O)[nH]c(=O)n3C)n2Cc2cccc3ccccc23)CC1` was 9.64%.
In the case of `O=C(Cc1ccc(S(=O)(=O)N2CCOCC2)s1)NCCC(c1ccccc1)c1ccccc1` it was 22.9%; in that of `CN(CC(=O)Nc1cccc2c1CCCC2)S(=O)(=O)c1ccc(Cl)cc1`, -4.31%.
As to `COc1ccccc1NC(=O)[C@H](COCc1ccccc1)NC(=O)OC(C)(C)C`, the inhibition is 5.88%.
In the case of `Cc1nc(Nc2ccc3c(c2)OCCO3)c2nnn(Cc3ccccc3Cl)c2n1` it was 57.3% (active).
In the case of `COc1ccccc1N(C)S(=O)(=O)c1ccc(C(=O)N2CCC(C(N)=O)CC2)cc1` it was 1.96%; in that of `O=C(O)CSCNC(=O)CC12CC3CC(CC(C3)C1)C2`, 0.28%; in that of `COc1cc(/C=N/O)cc(Br)c1OCc1cccc(Cl)c1`, 68% (active).
As for `COCc1cc(C)nc2sc(C(=O)NC3CCCCC3)c(N)c12`, the inhibition was 8.15%.
Regarding `COc1ccc(C(F)(F)F)cc1N/C=C\c1nnnn1-c1ccc(C)cc1`, the inhibition is 0.15%.
In the case of `CC(C)c1ccc(-c2noc(C3CCCN(S(C)(=O)=O)C3)n2)cc1` (configuration not stated) it was -5.28%.
The value for `NS(=O)(=O)c1cccnc1Nc1cccc(Cl)c1` was 7.66%; that for `Cc1ccc(-c2noc(CSc3nnc(-c4ccccc4)n3C)n2)cc1` was 22.3%.
As to `C=CCOc1cccc(CNn2cn[nH]c2=S)c1`, the inhibition was 5.3%.
The value for `CCCCCCC(=O)Nc1nc(C)c(-c2csc(Nc3cccc(OC)c3)n2)s1` was 3.51%; that for `Cn1c(C(=O)NCCCN2CCN(c3cccc(Cl)c3)CC2)cc2c(=O)n(C)c3ccccc3c21` was 95.8% (active); that for `CC(=O)NS(=O)(=O)c1ccc(NC(=O)/C=C/c2ccccc2Cl)cc1` was 4.99%.
In the case of `CCN(CC)c1ccc(/C=N/Nc2nc(C)cc(=O)[nH]2)cc1` it was -2.13%.
The value for `COc1ccccc1NC(=S)NC(=O)C(C)C` was 12.3%; that for `CCN1CCC(=NNC(=O)c2ccc(C)c([N+](=O)[O-])c2)CC1` was 3.82%.
For the compound `Nc1ccccc1SCc1cc([N+](=O)[O-])cc2c1OCOC2`, the inhibition was 13.6%.
In the case of `O=C(Nc1ccc(Cl)cn1)Nc1cccs1` it was 19.8%; in that of `COc1ccc(Oc2c(Cl)cnn(-c3ccccc3)c2=O)cc1`, -3.86%.
Take `CCOc1[nH]n(-c2ccc(Cl)cc2)c(=O)c1C=Nc1ccc(O)cc1`: the inhibition was 1.52%.
The value for `CC1(C)CC(=O)C2=C(C1)N=C1SCCC(=O)N1C2c1ccc(C(F)(F)F)cc1` (configuration not stated) was 10.4%; that for `COc1ccc(-c2cc(C(F)(F)F)nc(S(C)(=O)=O)n2)cc1OC` was 87.3% (active).
